# Assay outcomes from PubChem.
# TDP1 cell noCPT – qHTS for Inhibitors of human tyrosyl-DNA phosphodiesterase 1 (TDP1): qHTS in cells in absence of CPT; DT40 Tdp1-/- hTDP1 cells, no CPT, ATP luminescence, 48 h; Potency, µM (titrated, usually from 46.2 µM), without a hit: at the top dose activity change, negative = growth inhibition, usual class: inhibitors; 420,000 compounds, 15% hits; further: potency means the concentration at half of the fitted maximal effect; nearly all actives have a fitted effect of over 55% in size
#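 DT40 Tdp1-/-;hTDP1 cells, no CPT (DMSO vehicle only), 400 cells/well; compounds pin-transferred; ≥48 hr, 37 °C; CellTiter-Glo 30 min RT dark, luminescence read.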
# HT1080-NT tox – qHTS for induction of synthetic lethality in tumor cells producing 2HG: qHTS for the HT-1080-NT fibrosarcoma cell line | HT-1080-NT fibrosarcoma viability, CellTiter-Glo ATP luminescence, 48 h | Potency, µM (highest dose often 46.1 µM), without a hit: at the top dose activity, negative = less viability, hits mostly cytotoxic | 360,000 compounds, 1.6% hits | AID 686970, 2013;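 further: NT is the 2HG producing partner of a matched IDH1 knockdown line; potency means the concentration at half of the fitted maximal effect; 0% = DMSO-treated cells and -100% = media-only wells without cells; nearly all actives have a fitted effect of over 55% in size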
#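 A 48-hour cytotoxicity screen used HT-1080-NT cells plated 2 hours before compound delivery. ATP-based CellTiter-Glo luminescence measured viability, normalized to DMSO and no-cell controls.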
# HT1080 IDH1KD tx – qHTS for induction of synthetic lethality in tumor cells producing 2HG: qHTS for the HT-1080-IDH1KD cell line. 360,000 compounds, 2% hits. Potency, µM (titrated, usually from 46.1 µM), for inactives: at the top dose activity, negative = toxicity, usual class: cytotoxic. HT-1080 IDH1 knockdown viability, ATP luminescence, 48 h. AID 686971, 2013;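 further: potency means the concentration at half of the fitted maximal effect; 0% = DMSO wells and -100% = cell-free medium wells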
#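 Cytotoxicity counter-line: IDH1KD HT-1080, 48 h, CellTiter-Glo. Curves classed by r2, magnitude and activity.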
# TDP1 cell CPT – qHTS for Inhibitors of human tyrosyl-DNA phosphodiesterase 1 (TDP1): qHTS in cells in presence of CPT. chicken DT40 Tdp1-/-;hTDP1 cells + 20 nM CPT, ATP luminescence, 48 h. Potency, µM (series often up to 46.2 µM), inactives show top-dose activity change, negative = growth inhibition, most hits filed as inhibitors. 420,000 compounds, 12% hits. AID 686979, 2013; further: potency means the concentration at half of the fitted maximal effect; nearly all actives have a fitted effect of over 55% in size
#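 Chicken DT40 Tdp1-/- cells stably complemented with human TDP1 were seeded at 400 cells/well in medium containing 20 nM camptothecin, exposed to pin-transferred compounds, and grown at 37 °C for at least 48 hr. Viability was read as ATP luminescence.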
# IL1B secr inh – qHTS for Inhibitors of Inflammasome Signaling: IL-1-beta AlphaLISA Primary Screen | THP-1 LPS/ATP IL-1B secretion, AlphaLISA, 16 h; active compounds read low | activity change, % at 57.5 µM | 360,000 compounds, 4.7% hits; in the data active means activity change below about -50%; inconclusive means mostly about -30% to -49%
#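 Secreted IL-1B measured by AlphaLISA bead assay after 16 h compound exposure of THP-1 cells; compounds (final up to 57.5 uM) added 1 h before LPS (250 ng/mL) and ATP (1.25 mM) stimulation; lower signal means less secretion.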
# An asterisk follows results filed as active; i = inactive; ? = inconclusive; . = not tested or not shown. A selection: hits, their analogues and other compounds. The true share with any hit is near 19%. Unless noted, the call rests on the fitted dose curve; in most records, active means well fitted curve in the direction sought with a large enough effect; inconclusive means small, poorly fitted or top-dose-only effect, or another doubt; inactive means no such curve, though single readings can be large; an effect the other way counts as inactive or inconclusive. Unless noted, on the % scale 0 is the no-effect control and ±100 the full control effect.
SMILES,TDP1 cell noCPT,HT1080-NT tox,HT1080 IDH1KD tx,TDP1 cell CPT,IL1B secr inh
COc1ccc(-c2ccc(NCCN3CCOCC3)nn2)cc1OC,7.8%,8.8%,13.0%,-0.4%,3.8
COCCN1C(=O)c2oc3cc(C)c(C)cc3c(=O)c2C1c1ccc(O)cc1 (centres undefined),-25.5%,-4.5%,-3.4%,-1.0%,5.1
O=C(NCCCN1CCOCC1)C1Cc2c(ccc3ccccc23)O1 (centres undefined),?,2.8%,-8.1%,?,-8.4
CCCn1nc2cc(C(=O)NCC34CC5CC(CC(C5)C3)C4)ccc2c1OCC,18.4µM*,-2.4%,1.1%,20.6µM*,-20.4
COc1cccc(CCN2CCC(CNS(=O)(=O)c3cc(-c4cc(C)no4)ccc3OC)CC2)c1,-9.9%,?,?,?,-11.6
COc1ccc(OC)c(NC(=O)C2(C)CCN2Cc2cccc(OC)c2OC)c1 (centres undefined),14.6µM*,?,?,?,-15.6
Cc1cccc(NC(=O)c2cccc(S(=O)(=O)N(C)C3CCCCC3)c2)n1,?,1.6%,2.5%,?,-26.0
CC(OC(=O)c1ccccc1NCc1ccco1)C(=O)Nc1ncc(Cl)cc1Cl (centres undefined),?,-4.4%,-6.1%,?,-10.3
CCn1c(SCC(=O)N2CCN(c3ccccc3)CC2)nc2c(c1=O)SC(C)C2 (centres undefined),20.6µM*,-1.6%,-3.9%,?,-16.2
CC(=O)NC(Cc1ccc(C)cc1)C(=O)NC1CCN(S(=O)(=O)c2ccccc2)CC1 (centres undefined),15.0%,1.1%,9.1%,-2.1%,-9.4
CC1=NN(c2ccccc2)C(=O)C1C(=S)SC1CC(=O)NC1=O (centres undefined),29.1µM*,-2.2%,-13.0%,?,13.7
CC(C)Oc1ccc(CN2CCC2(C)C(=O)Nc2cccc3cccnc23)cc1 (centres undefined),?,?,?,18.4µM*,-21.0
CCC(=O)N1CCc2cc(S(=O)(=O)CCC(=O)Nc3ccc(OC(F)(F)F)cc3)ccc21,23.1µM*,.,.,23.1µM*,.
C[C@@H]1CN([C@@H](C)CO)S(=O)(=O)c2ccc(Br)cc2O[C@@H]1CN(C)C(=O)c1ccc(F)cc1,?,7.0%,-0.6%,20.6µM*,-13.3
O=C(NCc1ccccn1)C(=O)N/N=C/c1ccccc1O,23.1µM*,-18.4%,?,?,146.3
COc1ccc(/C=C\C(=O)c2c(O)ccc3c(C)cc(=O)oc23)cc1OC,23.1µM*,?,?,16.4µM*,-69.8*
CC1CN(S(=O)(=O)c2ccc(C(=O)Nc3ccc(S(=O)(=O)N4CCOCC4)cc3)cc2)CC(C)O1 (centres undefined),13µM*,-5.1%,-0.6%,?,i
O=C(c1cnccn1)N1CCC2(CC1)CCN(c1ncccn1)CC2,-9.1%,.,.,-5.9%,.
CN(CCc1cn[nH]c1)Cc1nc(C(c2ccccc2)c2ccccc2)no1,?,0.3%,-0.2%,?,-2.8
O=[N+]([O-])c1ccc(-c2cn(-c3ccc(Cl)cc3)cn2)cc1,?,25.8%,13.5%,?,-8.1
O=C1C(C=Nc2ccccc2O)=C(O)c2ccccc21,1.3µM*,6.31µM*,6.31µM*,3.26µM*,26.2
COC(=O)c1c(NC(=O)/C=C/C(=O)O)sc(Cc2ccccc2)c1C,?,-28.9%,?,20.6µM*,-110.9*
CC(C)(C)c1ccc(C(=O)N2CCN(C(=O)C3CCCCC3)CC2)cc1,?,4.7%,6.7%,14.6µM*,-10.3
CCCCOc1ccc(C(=O)N/C(=C/C=C/c2ccccc2)C(=O)NCCO)cc1,-2.3%,-2.7%,-7.7%,-1.9%,-52.6*
Cc1ccc(C(C)C)cc1-n1nnc(-c2cccc(Cc3ccc4ccccc4c3)c2)c1C(C)O (centres undefined),?,-10.5%,-15.9%,?,5.3
